# In PMC7862700, “An all-to-all approach to the identification of sequence-specific readers for epigenetic DNA modifications on cytosine”:
# What was measured:
# Assay in all cases: DAPPL (digital affinity profiling via proximity ligation, sequencing); 10 mM Tris-HCl pH 7.5, 50 mM NaCl, 1 mM DTT, 4% glycerol, room temperature, 30 min; GST-TFs on glutathione beads, 16-mer random dsDNA library, 0.1% formaldehyde crosslink after washing; high values mean tight binding
# FEV = target: T1, FEV (Homo sapiens, UniProt Q99581 1-238); settings: protein: recombinant; tags: N-terminal GST; dsDNA, one strand shown
# T1 sequence: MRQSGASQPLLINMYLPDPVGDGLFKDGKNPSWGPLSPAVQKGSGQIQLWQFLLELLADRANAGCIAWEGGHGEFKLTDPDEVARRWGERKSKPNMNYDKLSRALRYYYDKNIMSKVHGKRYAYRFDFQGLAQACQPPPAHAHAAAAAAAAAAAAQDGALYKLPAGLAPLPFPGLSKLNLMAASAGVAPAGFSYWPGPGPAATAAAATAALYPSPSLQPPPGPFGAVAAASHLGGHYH
# In short: (§1)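 The binding signal reported is, for every hexamer, its read frequency for a factor over its read frequency for the tag-only sample. Reads came from pools of yeast-expressed, GST-fused human transcription factors on glutathione beads, barcoded with DNA and mixed with that sample, which were incubated with 200 nmole of a random double-stranded 16-mer DNA library in Tris/NaCl/DTT/glycerol buffer at room temperature for 30 min. After washing, the pools were crosslinked with 0.1% formaldehyde, proximity-ligated with BsaI/T4 ligase for 1 h at 37 °C, PCR-amplified and sequenced on an Illumina NextSeq500.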
# ETV5 = ETV5 (Homo sapiens, UniProt P41161 1-510); settings: protein: recombinant; tags: N-terminal GST; dsDNA, one strand shown
# ETV5, sequence (P41161 whole entry): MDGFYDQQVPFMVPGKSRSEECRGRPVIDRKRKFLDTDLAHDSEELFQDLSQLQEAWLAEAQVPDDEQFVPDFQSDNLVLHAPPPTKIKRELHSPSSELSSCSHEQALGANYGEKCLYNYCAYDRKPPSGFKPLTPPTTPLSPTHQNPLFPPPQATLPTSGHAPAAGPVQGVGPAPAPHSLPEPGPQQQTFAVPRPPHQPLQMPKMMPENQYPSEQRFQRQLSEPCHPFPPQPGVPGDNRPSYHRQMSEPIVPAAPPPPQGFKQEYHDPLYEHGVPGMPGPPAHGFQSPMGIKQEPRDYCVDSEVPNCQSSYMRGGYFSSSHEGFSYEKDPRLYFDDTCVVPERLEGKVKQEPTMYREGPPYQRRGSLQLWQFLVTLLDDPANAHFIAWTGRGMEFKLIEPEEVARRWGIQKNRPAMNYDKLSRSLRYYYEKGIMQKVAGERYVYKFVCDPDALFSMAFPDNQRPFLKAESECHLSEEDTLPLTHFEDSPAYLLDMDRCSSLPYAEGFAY
# In short: as §1
# HSF1 = HSF1 (Homo sapiens, UniProt Q00613 1-529); settings: protein: recombinant; tags: N-terminal GST; chain copies: 3; dsDNA, one strand shown
# HSF1, sequence (Q00613 whole entry): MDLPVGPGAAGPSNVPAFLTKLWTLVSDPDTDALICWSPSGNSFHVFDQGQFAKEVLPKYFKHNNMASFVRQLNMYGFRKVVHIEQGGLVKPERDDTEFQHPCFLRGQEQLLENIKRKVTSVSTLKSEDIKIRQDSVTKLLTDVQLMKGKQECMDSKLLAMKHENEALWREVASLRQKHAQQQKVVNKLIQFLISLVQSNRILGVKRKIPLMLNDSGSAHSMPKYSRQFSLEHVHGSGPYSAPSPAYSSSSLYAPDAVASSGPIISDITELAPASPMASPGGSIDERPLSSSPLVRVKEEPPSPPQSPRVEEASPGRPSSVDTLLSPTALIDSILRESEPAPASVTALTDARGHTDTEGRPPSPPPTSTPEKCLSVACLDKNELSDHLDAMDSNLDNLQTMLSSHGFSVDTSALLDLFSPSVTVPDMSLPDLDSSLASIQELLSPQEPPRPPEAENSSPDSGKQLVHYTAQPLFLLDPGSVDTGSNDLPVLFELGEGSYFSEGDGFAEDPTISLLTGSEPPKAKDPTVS
# In short: as §1
# SPIC = target: T2, SPIC (Homo sapiens, UniProt Q8N5J4 1-248); settings: protein: recombinant; tags: N-terminal GST; dsDNA, one strand shown
# T2 sequence: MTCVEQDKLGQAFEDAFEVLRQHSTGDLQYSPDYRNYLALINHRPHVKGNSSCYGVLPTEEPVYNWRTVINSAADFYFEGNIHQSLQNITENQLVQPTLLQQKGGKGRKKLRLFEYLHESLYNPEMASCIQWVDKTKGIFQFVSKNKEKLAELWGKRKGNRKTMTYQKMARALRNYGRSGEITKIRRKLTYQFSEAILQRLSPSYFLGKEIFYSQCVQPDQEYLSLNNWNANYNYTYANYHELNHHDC
# In short: as §1
# ELF4 = ELF4 (Homo sapiens, UniProt Q99607 1-663); settings: protein: recombinant; tags: N-terminal GST; dsDNA, one strand shown
# ELF4, sequence (Q99607 whole entry): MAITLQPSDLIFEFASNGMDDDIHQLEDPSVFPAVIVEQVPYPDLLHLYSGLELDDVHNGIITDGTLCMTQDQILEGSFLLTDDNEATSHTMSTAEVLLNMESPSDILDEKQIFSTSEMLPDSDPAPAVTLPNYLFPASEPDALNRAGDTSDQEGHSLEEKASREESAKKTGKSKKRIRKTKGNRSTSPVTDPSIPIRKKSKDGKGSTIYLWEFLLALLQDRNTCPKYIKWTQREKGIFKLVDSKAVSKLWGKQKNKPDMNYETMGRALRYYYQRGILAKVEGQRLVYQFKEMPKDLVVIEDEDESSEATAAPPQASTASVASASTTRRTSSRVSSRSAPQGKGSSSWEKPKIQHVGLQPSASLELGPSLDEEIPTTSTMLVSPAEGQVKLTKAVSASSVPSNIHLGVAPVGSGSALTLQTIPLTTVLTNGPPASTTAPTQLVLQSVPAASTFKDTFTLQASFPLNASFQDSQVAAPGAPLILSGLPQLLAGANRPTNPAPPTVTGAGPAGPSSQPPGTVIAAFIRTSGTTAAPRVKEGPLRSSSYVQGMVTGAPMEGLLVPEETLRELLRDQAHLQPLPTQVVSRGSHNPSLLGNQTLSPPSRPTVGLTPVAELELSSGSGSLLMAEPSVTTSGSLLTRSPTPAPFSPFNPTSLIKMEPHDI
# In short: as §1
# ELK4 = target: T3, ELK4 (Homo sapiens, UniProt P28324-2 1-405); settings: protein: recombinant; tags: N-terminal GST; dsDNA, one strand shown
# T3 sequence: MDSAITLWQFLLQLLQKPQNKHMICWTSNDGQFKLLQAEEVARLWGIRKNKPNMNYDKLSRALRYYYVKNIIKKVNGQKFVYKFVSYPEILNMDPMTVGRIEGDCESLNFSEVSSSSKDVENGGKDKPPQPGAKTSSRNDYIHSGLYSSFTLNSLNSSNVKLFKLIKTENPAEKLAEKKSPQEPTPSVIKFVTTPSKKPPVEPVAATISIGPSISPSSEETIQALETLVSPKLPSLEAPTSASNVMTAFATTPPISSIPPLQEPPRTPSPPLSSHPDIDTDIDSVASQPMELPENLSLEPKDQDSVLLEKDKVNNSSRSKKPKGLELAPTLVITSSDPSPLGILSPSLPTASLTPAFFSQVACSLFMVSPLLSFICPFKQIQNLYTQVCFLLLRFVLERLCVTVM
# In short: as §1
# ETV2 = target: T4, ETV2 (Homo sapiens, UniProt O00321 1-342); settings: protein: recombinant; tags: N-terminal GST; dsDNA, one strand shown
# T4 sequence: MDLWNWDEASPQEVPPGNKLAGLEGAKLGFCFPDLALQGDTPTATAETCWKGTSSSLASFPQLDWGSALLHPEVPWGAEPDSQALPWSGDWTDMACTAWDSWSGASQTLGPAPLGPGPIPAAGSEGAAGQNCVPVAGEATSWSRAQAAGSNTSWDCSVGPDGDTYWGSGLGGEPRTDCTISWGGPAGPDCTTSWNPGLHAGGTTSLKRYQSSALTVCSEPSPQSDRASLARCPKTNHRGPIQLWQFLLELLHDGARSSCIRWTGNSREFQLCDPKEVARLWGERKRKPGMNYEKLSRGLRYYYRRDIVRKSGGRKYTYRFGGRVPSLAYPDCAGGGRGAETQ
# In short: as §1
# ELF3 = target: T5, ELF3 (Homo sapiens, UniProt P78545 1-371); settings: protein: recombinant; tags: N-terminal GST; dsDNA, one strand shown
# T5 sequence: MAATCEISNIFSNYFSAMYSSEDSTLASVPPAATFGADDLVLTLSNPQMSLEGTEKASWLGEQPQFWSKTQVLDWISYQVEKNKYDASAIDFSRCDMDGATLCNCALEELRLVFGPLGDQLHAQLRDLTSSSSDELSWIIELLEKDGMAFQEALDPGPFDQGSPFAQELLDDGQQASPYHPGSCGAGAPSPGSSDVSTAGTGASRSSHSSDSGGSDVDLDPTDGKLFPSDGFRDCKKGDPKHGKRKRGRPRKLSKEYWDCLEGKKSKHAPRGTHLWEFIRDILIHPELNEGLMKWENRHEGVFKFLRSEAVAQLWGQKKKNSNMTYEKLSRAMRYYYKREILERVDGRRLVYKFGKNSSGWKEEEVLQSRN
# In short: as §1
# ETV1 = ETV1 (Homo sapiens, UniProt P50549 1-477); settings: protein: recombinant; tags: N-terminal GST; dsDNA, one strand shown
# ETV1, sequence (P50549 whole entry): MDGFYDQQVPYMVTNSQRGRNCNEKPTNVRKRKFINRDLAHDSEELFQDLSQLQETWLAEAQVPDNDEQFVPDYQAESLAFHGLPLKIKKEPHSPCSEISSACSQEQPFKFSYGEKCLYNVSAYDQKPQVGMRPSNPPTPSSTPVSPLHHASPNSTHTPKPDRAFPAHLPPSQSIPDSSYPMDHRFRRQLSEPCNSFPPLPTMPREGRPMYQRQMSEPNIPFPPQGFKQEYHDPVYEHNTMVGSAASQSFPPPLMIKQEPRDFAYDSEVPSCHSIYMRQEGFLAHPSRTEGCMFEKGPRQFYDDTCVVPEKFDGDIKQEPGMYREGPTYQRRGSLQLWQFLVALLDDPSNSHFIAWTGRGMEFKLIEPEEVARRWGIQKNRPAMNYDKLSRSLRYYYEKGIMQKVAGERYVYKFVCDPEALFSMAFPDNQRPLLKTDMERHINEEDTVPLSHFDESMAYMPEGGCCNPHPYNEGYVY
# In short: as §1
# ERF = target: T6, ERF (Homo sapiens, UniProt P50548 1-548); settings: protein: recombinant; tags: N-terminal GST; dsDNA, one strand shown
# T6 sequence: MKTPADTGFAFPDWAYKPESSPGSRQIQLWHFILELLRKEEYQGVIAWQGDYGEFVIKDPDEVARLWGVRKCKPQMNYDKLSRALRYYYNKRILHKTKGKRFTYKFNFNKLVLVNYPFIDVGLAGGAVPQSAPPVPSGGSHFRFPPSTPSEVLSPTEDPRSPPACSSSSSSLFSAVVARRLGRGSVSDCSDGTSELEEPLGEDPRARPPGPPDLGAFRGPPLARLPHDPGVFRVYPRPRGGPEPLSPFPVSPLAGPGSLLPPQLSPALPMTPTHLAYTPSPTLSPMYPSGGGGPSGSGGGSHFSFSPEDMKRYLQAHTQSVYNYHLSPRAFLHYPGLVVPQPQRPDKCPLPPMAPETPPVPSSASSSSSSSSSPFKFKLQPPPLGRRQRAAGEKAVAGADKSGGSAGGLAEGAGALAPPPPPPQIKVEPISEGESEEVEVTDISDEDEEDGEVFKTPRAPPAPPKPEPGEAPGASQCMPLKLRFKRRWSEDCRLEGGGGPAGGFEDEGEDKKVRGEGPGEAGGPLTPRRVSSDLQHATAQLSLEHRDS
# In short: as §1
# ETV3L = target: T7, ETV3L (Homo sapiens, UniProt Q6ZN32 1-361); settings: protein: recombinant; tags: N-terminal GST; dsDNA, one strand shown
# T7 sequence: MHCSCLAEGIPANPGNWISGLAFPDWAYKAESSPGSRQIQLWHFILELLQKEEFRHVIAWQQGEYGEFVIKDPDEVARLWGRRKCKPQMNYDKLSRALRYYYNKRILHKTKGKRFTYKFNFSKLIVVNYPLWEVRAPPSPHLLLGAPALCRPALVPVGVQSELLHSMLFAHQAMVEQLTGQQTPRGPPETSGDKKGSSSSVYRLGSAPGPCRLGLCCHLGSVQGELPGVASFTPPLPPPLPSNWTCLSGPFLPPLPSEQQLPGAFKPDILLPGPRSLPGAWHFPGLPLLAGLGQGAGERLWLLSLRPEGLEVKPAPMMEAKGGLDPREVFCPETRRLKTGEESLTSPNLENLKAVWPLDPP
# In short: as §1
# ETS2 = target: T8, ETS2 (Homo sapiens, UniProt P15036 1-469); settings: protein: recombinant; tags: N-terminal GST; dsDNA, one strand shown
# T8 sequence: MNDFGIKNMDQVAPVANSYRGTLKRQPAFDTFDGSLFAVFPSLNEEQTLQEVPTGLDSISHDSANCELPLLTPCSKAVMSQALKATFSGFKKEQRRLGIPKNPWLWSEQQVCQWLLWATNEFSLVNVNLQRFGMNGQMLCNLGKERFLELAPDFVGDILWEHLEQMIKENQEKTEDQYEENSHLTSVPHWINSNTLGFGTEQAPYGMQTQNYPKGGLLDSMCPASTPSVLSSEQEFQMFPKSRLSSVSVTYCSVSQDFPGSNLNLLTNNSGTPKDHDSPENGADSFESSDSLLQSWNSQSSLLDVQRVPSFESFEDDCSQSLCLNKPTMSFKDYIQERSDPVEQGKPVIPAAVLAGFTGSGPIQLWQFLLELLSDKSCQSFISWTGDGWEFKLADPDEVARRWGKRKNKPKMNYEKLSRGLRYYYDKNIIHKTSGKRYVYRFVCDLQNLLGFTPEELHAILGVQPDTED
# In short: as §1
# SPDEF = target: T9, SPDEF (Homo sapiens, UniProt O95238 1-335); settings: protein: recombinant; tags: N-terminal GST; dsDNA, one strand shown
# T9 sequence: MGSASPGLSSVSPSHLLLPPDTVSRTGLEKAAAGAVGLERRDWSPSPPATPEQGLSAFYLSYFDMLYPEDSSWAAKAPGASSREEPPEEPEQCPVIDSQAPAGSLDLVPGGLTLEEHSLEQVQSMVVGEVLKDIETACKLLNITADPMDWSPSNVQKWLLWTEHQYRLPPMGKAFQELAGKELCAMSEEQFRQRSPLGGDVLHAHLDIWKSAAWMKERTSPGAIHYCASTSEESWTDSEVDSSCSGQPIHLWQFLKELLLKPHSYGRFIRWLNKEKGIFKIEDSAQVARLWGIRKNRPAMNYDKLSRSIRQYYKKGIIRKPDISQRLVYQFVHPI
# In short: as §1
# ETV7 = target: T10, ETV7 (Homo sapiens, UniProt Q9Y603 1-341); settings: protein: recombinant; tags: N-terminal GST; dsDNA, one strand shown
# T10 sequence: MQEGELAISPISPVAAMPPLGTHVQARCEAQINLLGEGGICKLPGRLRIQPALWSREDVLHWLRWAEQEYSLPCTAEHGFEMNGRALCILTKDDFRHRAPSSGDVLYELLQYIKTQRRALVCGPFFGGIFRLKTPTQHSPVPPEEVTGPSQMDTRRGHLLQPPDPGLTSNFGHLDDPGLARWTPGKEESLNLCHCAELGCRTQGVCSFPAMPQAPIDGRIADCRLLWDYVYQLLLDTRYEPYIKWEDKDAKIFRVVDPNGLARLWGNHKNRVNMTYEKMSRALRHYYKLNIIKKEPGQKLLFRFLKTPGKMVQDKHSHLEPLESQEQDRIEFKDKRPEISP
# In short: as §1
# ELF5 = target: T11, ELF5 (Homo sapiens, UniProt Q9UKW6-2 1-255); settings: protein: recombinant; tags: N-terminal GST; dsDNA, one strand shown
# T11 sequence: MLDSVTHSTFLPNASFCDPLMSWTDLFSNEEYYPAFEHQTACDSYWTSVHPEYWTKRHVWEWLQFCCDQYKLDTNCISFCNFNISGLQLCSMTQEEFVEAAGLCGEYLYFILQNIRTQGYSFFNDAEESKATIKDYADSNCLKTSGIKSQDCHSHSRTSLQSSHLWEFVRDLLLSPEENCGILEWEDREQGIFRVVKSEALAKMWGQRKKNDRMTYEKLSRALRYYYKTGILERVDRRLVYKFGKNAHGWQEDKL
# In short: as §1
# ETV3 = target: T12, ETV3 (Homo sapiens, UniProt P41162-2 1-143); settings: protein: recombinant; tags: N-terminal GST; dsDNA, one strand shown
# T12 sequence: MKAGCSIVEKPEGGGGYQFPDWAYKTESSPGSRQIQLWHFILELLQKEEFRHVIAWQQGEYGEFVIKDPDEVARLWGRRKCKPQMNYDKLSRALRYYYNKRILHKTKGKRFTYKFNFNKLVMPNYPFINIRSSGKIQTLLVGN
# In short: as §1
# ETV6 = ETV6 (Homo sapiens, UniProt P41212 1-452); settings: protein: recombinant; tags: N-terminal GST; dsDNA, one strand shown
# ETV6, sequence (P41212 whole entry): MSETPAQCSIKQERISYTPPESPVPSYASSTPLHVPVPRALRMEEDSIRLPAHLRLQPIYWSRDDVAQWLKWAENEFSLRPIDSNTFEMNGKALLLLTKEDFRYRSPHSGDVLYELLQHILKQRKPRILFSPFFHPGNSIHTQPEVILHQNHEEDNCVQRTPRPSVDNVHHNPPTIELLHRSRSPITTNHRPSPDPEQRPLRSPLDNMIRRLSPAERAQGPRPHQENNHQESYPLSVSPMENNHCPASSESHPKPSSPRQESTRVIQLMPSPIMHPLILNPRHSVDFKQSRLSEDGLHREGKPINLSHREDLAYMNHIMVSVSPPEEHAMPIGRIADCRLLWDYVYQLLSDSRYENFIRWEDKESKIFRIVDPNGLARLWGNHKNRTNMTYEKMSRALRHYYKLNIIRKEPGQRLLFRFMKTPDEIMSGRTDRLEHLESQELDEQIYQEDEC
# In short: as §1
sequence,measurement,setting,value
CTGAAG,binding signal,FEV,"1.05 fold enrichment (6-mer frequency, TF over GST control)"
same,binding signal,ETV5,"1.06 fold enrichment (6-mer frequency, TF over GST control)"
same,binding signal,HSF1,"1.11 fold enrichment (6-mer frequency, TF over GST control)"
same,binding signal,SPIC,"1.01 fold enrichment (6-mer frequency, TF over GST control)"
same,binding signal,ELF4,"1.11 fold enrichment (6-mer frequency, TF over GST control)"
same,binding signal,ELK4,"1.05 fold enrichment (6-mer frequency, TF over GST control)"
same,binding signal,ETV2,"1.09 fold enrichment (6-mer frequency, TF over GST control)"
same,binding signal,ELF3,"1.18 fold enrichment (6-mer frequency, TF over GST control)"
same,binding signal,ETV1,"1.08 fold enrichment (6-mer frequency, TF over GST control)"
same,binding signal,ERF,"1.26 fold enrichment (6-mer frequency, TF over GST control)"
same,binding signal,ETV3L,"1.09 fold enrichment (6-mer frequency, TF over GST control)"
same,binding signal,ETS2,"1.22 fold enrichment (6-mer frequency, TF over GST control)"
same,binding signal,SPDEF,"1.15 fold enrichment (6-mer frequency, TF over GST control)"
same,binding signal,ETV7,"1.07 fold enrichment (6-mer frequency, TF over GST control)"
same,binding signal,ELF5,"1.06 fold enrichment (6-mer frequency, TF over GST control)"
same,binding signal,ETV3,"1.05 fold enrichment (6-mer frequency, TF over GST control)"
same,binding signal,ETV6,"1.05 fold enrichment (6-mer frequency, TF over GST control)"
